# An excerpt weighted towards active compounds, which were near 2.4% of everything screened.
# D2 PAM-1: human D2 receptor positive allosteric modulation. AID 624464. P14416. 360,000 tested, 0.23% active. DiscoveRx D2 beta-arrestin cells, luminescence, 90 min; 100% = 57 uM dopamine signal. potentiation, % (test concentration not listed); in the data active = potentiation above about 50%; inconclusive = mostly about 30% to 49%
# Target sequence (P14416 whole entry, looked up): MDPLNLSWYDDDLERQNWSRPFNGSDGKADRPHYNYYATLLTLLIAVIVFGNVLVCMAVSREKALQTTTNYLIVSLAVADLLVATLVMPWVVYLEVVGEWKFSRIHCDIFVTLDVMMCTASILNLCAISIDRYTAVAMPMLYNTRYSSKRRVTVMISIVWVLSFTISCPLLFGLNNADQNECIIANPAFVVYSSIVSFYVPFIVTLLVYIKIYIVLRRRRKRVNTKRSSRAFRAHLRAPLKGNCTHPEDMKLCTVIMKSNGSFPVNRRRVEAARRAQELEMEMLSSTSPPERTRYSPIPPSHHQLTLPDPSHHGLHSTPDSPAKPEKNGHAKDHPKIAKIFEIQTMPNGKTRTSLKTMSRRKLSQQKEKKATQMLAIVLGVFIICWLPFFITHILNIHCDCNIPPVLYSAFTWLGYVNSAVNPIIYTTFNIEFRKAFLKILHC
#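 PathHunter D2 cells, attached overnight at 37 deg C, received compound in DMSO plus dopamine at EC20 (50 nM final) for 90 min at 37 deg C. Beta-arrestin recruitment was read as luminescence after 1 h with detection reagent at ambient temperature.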
# D2 ag-1: human D2 receptor agonism in beta-arrestin assay. DiscoveRx PathHunter D2 beta-arrestin, luminescence, 90 min; 100% = 57 uM dopamine signal. AID 624465. activation, % (concentration not given with the values). P14416. 360,000 tested, 0.084% active; in the data active = activation above about 40%; inconclusive = between about 15% and that limit
#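 DiscoveRx PathHunter D2 beta-arrestin cells (2,100/well) attached overnight, then compound-stimulated 90 min at 37 C in HBSS/10 mM HEPES/0.1% Tween-20 buffer; beta-galactosidase complementation read by luminescence after 1 h at ambient temperature. Dopamine 57 uM final (EC100) as control.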
# D2 ag-2: activates the human D2 dopamine receptor | HEK293 T-REx D2 cells, calcium flux agonist mode | activation, % at 2 µM | 340,000 tested, 0.53% active | P14416;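 active = activation over 3 SD above normal in the single-dose calcium agonist read, cut at about 30% in these data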; also: 0% is about no effect
#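 Agonism scored from kinetic calcium signal (1 read/sec, 180 s) following compound pin transfer, after a 10 s baseline. Cells: HEK293 Trex line expressing inducible D2 receptor coupled to calcium, dye-loaded after overnight culture at 30 C.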
# D2 PAM-2: D2 dopamine receptor (human) potentiation; HEK293 T-REx D2, calcium flux, EC20 dopamine potentiation; P14416; potentiation, % at 10 µM; AID 485347; 340,000 tested, 0.34% active;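 active = potentiation over 3 SD above the plate norm, cut at about 30% in these data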; also: 0% is about no effect
#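 Using a no-wash calcium dye in inducible, force-coupled HEK293 Trex cells expressing D2, we tracked fluorescence each second for 180 s after compound, then for 180 s after EC20 dopamine to detect augmented signalling.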
# D2 antag: D2 dopamine receptor (human) antagonism | HEK293 TREx D2 cells, calcium flux, dopamine EC80 | inhibition, % at 10 µM | 340,000 tested, 2% active; in the data active = inhibition above about 30%; inactive = below that, where a call was filed; also: 0% is about no effect
#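 Cells plated overnight at 30 C with tetracycline; no-wash calcium dye, 30–90 min RT; 10 s baseline; compound pinned; 180 s read; EC80 dopamine added; another 180 s read.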
# Numbers without * were called inactive; ? = inconclusive; . = no result shown.
SMILES,D2 PAM-1,D2 ag-1,D2 ag-2,D2 PAM-2,D2 antag
Cc1ccc(C)c(N2CCN(C(=O)C(C)n3nc(C)c4sc5ccccc5c4c3=O)CC2)c1 (centres undefined),.,.,-2,7,.
OC(COc1ccc2cc(Br)ccc2c1)CN1CCN(c2ccccn2)CC1 (centres undefined),?,41*,-2,26,-4
COc1ccccc1CCNS(=O)(=O)c1c(C)n(C)c(=O)n(C)c1=O,-7,-6,0,32*,3
CC1(C(=O)NS(=O)(=O)Cc2ccccc2)CCN1C(=O)Cc1cc(F)ccc1F (centres undefined),-1,-6,.,.,.
CC(OC(=O)C1CCN(S(=O)(=O)c2ccc3c(c2)OCCO3)CC1)C(=O)NC1(C#N)CCCCC1 (centres undefined),-3,3,.,.,.
CN(O)/C=C1\C(=O)Nc2ccccc21,131*,8,1,13,-2
CN(C)CC/C=C1\c2ccccc2Sc2ccc(Cl)cc21,-25,-3,2,-29,85*
Cc1cccc(NC(=O)Cn2c(=O)nc(-c3ccccc3)c3ccccc32)c1C,.,.,1,2,.
CCc1ccccc1Nc1nn2c(=O)c3ccc(C(=O)NCc4cccs4)cc3nc2s1,.,.,0,13,.
O=C(COC(=O)CCNS(=O)(=O)c1ccccc1)Nc1ccc(OC(F)F)cc1,0,0,0,26,50*
NC(=O)C1(N2CCCCC2)CCN(CC(=O)Nc2cc(Cl)ccc2Cl)CC1,-11,-1,0,-25,43*
Cc1cccc(Nc2nc3c(c(=O)n(C)c(=O)n3C)n2Cc2ccccc2)c1,-16,-5,-1,46*,8
O=C1Nc2cc(C(=O)N3CCOCC3)ccc2S/C1=C\c1ccccc1,-10,-4,1,13,47*
Cc1cc(=O)[nH]c(-n2nc(C)cc2C)n1,0,-1,1,-3,44*
Cc1ccc(C(=O)Nc2cccc(C(F)(F)F)c2)cc1Nc1cnccn1,-29,-2,0,0,59*
CCC(C(=O)OCC(=O)C1(O)CCC2C3CCC4=CC(=O)CCC4(C)C3C(O)CC21C)C(C)C (centres undefined),56*,9,.,.,.
CC(C)NC[C@H](O)c1ccc(O)c(O)c1,-5,-4,5,9,12
O=c1cc(-c2ccccc2)nc(SCc2nc(-c3cccc(C(F)(F)F)c3)no2)[nH]1,.,.,-2,.,.
Cc1ccc(OCC(=O)Nc2cccc(C(=O)OCc3cc(=O)n4cc(C)sc4n3)c2)cc1,.,.,-1,2,.
CC[N+](C)(C)CC/C=C1/c2ccccc2Sc2ccc(Cl)cc21,-19,-5,-2,-15,15
O=C(Nc1cnc(N2CCN(c3ccccc3)CC2)c(C(=O)O)c1)c1cccs1,.,.,0,10,.
N#CC1(NC(=O)COC(=O)c2ncc(Cl)c(Cl)c2Cl)CCCCC1,26,0,1,7,-4
O=C(Nc1ccc2oc(-c3cccnc3)nc2c1)c1ccc(-c2ccccc2OC(F)(F)F)o1,.,.,1,-10,.
COc1cc(-c2nnc3sc(C4CCCCC4)nn23)cc(OC)c1OC,-35,-2,0,69*,-1
Cc1ccc(NC(=O)CN(C)C(=O)c2cccc(S(=O)(=O)NCc3cccs3)c2)cc1,-6,4,0,-19,-22
SMILES,D2 PAM-1,D2 ag-1,D2 ag-2,D2 PAM-2,D2 antag
O=C(Nc1nonc1-c1ccc(Br)cc1)c1ccco1,.,.,1,-8,.
CCOc1ccccc1NC(=O)CN1c2ccccc2S(=O)(=O)c2ccccc21,.,.,0,0,.
O=C(Cn1c(=O)c2cccn2c2ccc(F)cc21)N1CCN(c2ccccc2)CC1,.,.,-1,-16,.
CCOc1ccc(OCC)c(NC(=O)Cn2nc(CC)n3c(cc4sccc43)c2=O)c1,.,.,0,-2,.
Nc1ccc(C(=O)N/N=C\C=C\c2cccc([N+](=O)[O-])c2)cc1,-4,-2,3,-4,48*
CN1CCN(c2ccccc2NC(=O)COc2ccc(Cl)cc2)CC1,-31,-1,0,-6,30*
Cc1onc(-c2ccccc2)c1C(=O)OCC(=O)Nc1ccc(Cl)cc1,3,3,0,-4,37*
Cc1ccc(OCCNC(=O)CCNS(=O)(=O)c2ccc(C)cc2)cc1,-19,-6,0,6,30*
Cc1ccc(NC(=O)N2CCc3c([nH]c4ccccc34)C2c2ccccc2F)c(Cl)c1 (centres undefined),.,.,1,8,.
Cc1ccc(C(=O)NCC(C)(C)O)cc1,-2,-2,0,19,38*
Cn1c(=O)c2cn3ncccc3c2n(C)c1=O,.,.,0,3,13
Cc1cc2cc(CNC(=S)NCc3ccccc3)ccc2n1C,-3,2,1,16,45*
CSc1ncccc1C(=O)OCc1c(F)cccc1Cl,8,-3,2,30*,-10
Cn1cc(CN(C(=O)Nc2ccccc2)C2CCCCC2)c2ccccc21,.,.,0,-5,.
COc1ccc(N(Cc2cc3ccccc3[nH]c2=O)S(=O)(=O)c2ccc(OC)cc2)cc1,-44,-2,-2,-24,9
COc1ccc(S(=O)(=O)n2nc(-c3cc(OC)c(OC)c(OC)c3)cc2N)cc1OC,-1,-2,0,3,1
COc1cc(Cl)c(C)cc1NC(=O)CSc1cc(-c2ccccc2)nc(C)n1,.,.,1,-17,.
CC(=O)N1CCc2cc(CNS(=O)(=O)c3cccs3)ccc21,.,.,0,6,.
CCOC1OC(=O)C(Cl)=C1Nc1ccc(C)cc1 (centres undefined),-7,-2,-1,-1,3
COc1ccc(-c2ccc(C(=O)NCc3ccc(C(F)(F)F)cc3)c3occc23)c(C)c1,-4,-2,.,.,.
CS(=O)(=O)Nc1nc2n(n1)C(c1ccccc1)C=C(c1ccc(Br)cc1)N2 (centres undefined),75*,?,2,-6,-5
COc1ccccc1CNC(=O)C(=O)NCC(c1ccc2c(c1)OCO2)N1CCOCC1 (centres undefined),.,.,1,11,.
COc1ccccc1NC(=O)Cn1c(=O)n(-c2cccc(C)c2)c(=O)c2c1c1cc(C)ccc1n2C,.,.,-1,-1,.
Cc1ccccc1CNC(=O)CCSCc1cnn(-c2ccccc2)c1-n1cccc1,.,.,-1,.,.
CCCNCC1COc2ccccc2O1 (centres undefined),-14,0,13,-29,33*
CC1CCN(CCOc2cc(Cl)ccc2Cl)CC1,-19,1,4,-30,72*
CC(C)n1c2ccccc2c2nc3ccccc3nc21,-19,-6,-1,40*,-10
O=C1CCCC/C1=C\Nc1ccc(O)cc1,10,9,-2,-2,5
O=C(Nc1nccs1)C1CCCN(S(=O)(=O)c2cccc3cccnc23)C1 (centres undefined),1,-2,0,4,39*
CC(=O)N(Cc1cccnc1)Cc1cc2ccccc2[nH]c1=O,-9,-1,0,-8,-9

# From PubChem BioAssay
